Compounds with a hit are over-represented: about 4.1% of the library has one in this group of screens.
hcDAF-12 act: H. contortus DAF-12 nuclear receptor activators, primary screen, cell-based, luminescence, HEK293, lit1-tk-luc reporter. 370,000 compounds, 1.4% hits. activation, % at 6.8 µM. AID 652067, 2013. HEK293 hcDAF-12 lit1-tk-luc reporter; 0% DMSO, 100% Δ7-dafachronic acid;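 active = activation above the mean of all tested compounds plus 3 SD, cut at about 5.5% in these data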;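 also: 100% = response to 3 µM Δ7-dafachronic acid high control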
DAX1 inh-1: DAX1 (NR0B1) inhibitors on StAR promoter, primary screen, cell-based, luminescence, SF-1 (NR5A1), full-length DAX-1; HEK293T StAR-luciferase reporter, SF-1/DAX-1 repression relief; inhibition, % at 6.8 µM; 370,000 compounds, 1.1% hits;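 active = inhibition above the mean over all tested compounds plus 3 SD, cut at about 3.6% in these data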;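 also: 0% = DAX-1 cells with DMSO and 100% = cells lacking DAX-1 with DMSO; higher inhibition means more luminescence from relief of DAX-1 repression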
ssDAF-12 act: S. stercoralis DAF-12 nuclear receptor activators, primary screen, cell-based, luminescence, HEK293, GRIP1 co-expression, lit1-tk-luc | HEK293 ssDAF-12/GRIP1 lit1-tk-luc reporter; % of 3 µM dafachronic acid response | 370,000 compounds, 1% hits | AID 652126, 2013 | activation, % at 6.8 µM | Nuclear hormone receptor DAF-12 (Strongyloides stercoralis);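 active = activation above the mean over all tested compounds plus 3 SD, cut at about 0.9% in these data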;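 also: 0% = DMSO-only wells and 100% = 3 µM delta7-dafachronic acid wells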
hgDAF12 agonist: H. glycines DAF-12 receptor agonists, primary screen, cell-based, luminescence, HEK293, GAL4 fusion, UAS-luciferase; 370,000 compounds, 1.8% hits; Nuclear hormone receptor DAF-12 (Heterodera glycines), GAL4 fusion; activation, % at 6.8 µM; HEK293 GAL4-hgDAF12 UAS-luciferase reporter, agonist luminescence; normalized to butyrate control;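 active = activation above a cutoff set at the mean of all screened compounds plus 3 SD, cut at about 10% in these data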;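 also: 0% = DMSO wells and 100% = sodium butyrate wells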
DAX1 inh-2: DAX1 (NR0B1) inhibitors, primary screen, cell-based, HEK293, Gal4-DAX1, luciferase luminescence | Nuclear receptor subfamily 0 group B member 1 (Homo sapiens), P51843 | HEK293 Gal4-DAX1 luciferase reporter | inhibition, % at 6.75 µM | 340,000 compounds, 0.99% hits | AID 504766, 2011;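 active = inhibition above the mean over all tested compounds plus 3 SD, cut at about 4.2% in these data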;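 also: 0% = DAX1-transfected cells with DMSO and 100% = empty-vector control cells with DMSO; inhibition shows as a rise in luminescence from relieved DAX1 repression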
DAX1 inh confirm: DAX1 (NR0B1) inhibitors relieving SF-1 repression, confirmation, cell-based, luminescence, HEK293T, full-length DAX-1, SF-1 activated StAR promoter. 2,400 compounds, 87% hits. shares compounds with DAX1 inh-1. HEK293T StAR-promoter luciferase reporter, SF-1/DAX-1 repression. inhibition, % at 6.8 µM;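 active = inhibition above the average of every tested compound plus 3 SD, cut at about 3.8% in these data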;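 also: 0% = DAX-1 cells with DMSO and 100% = no DAX-1 control cells with DMSO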
Target sequence (P51843 whole entry, looked up): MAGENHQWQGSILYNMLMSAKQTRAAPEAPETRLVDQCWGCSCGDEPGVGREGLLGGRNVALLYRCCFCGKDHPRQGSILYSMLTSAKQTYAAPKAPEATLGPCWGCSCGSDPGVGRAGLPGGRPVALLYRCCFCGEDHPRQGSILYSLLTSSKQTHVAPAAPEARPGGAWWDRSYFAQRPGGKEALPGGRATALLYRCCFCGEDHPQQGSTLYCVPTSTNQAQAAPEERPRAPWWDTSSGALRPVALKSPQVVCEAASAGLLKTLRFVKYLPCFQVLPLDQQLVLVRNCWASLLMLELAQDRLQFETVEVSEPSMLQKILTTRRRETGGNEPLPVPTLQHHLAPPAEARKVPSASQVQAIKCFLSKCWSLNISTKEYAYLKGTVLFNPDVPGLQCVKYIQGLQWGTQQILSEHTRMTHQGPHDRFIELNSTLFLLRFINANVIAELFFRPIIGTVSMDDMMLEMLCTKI
SF1 mutant ctr: StAR reporter signal changes without DAX1, counter-screen for DAX1 inhibitor project, cell-based, luminescence, AF-2 mutant SF-1, transactivation. shares compounds with DAX1 inh-1. HEK293 StAR-luciferase, SF-1 AF2 mutant. 2,400 compounds, 78% hits. AID 652136, 2013. inhibition, % at 6.8 µM;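 active = inhibition above the mean of all tested compounds plus 3 SD, cut at about 3% in these data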;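 also: 0% = DAX-1 transfected cells with DMSO and 100% = cells without DAX-1 with DMSO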
The depositor's hits bear a star; nt = no result shown.

SMILES	hcDAF-12 act	DAX1 inh-1	ssDAF-12 act	hgDAF12 agonist	DAX1 inh-2	DAX1 inh confirm	SF1 mutant ctr
CC(C)N(CCNC(=O)c1ccc(OCC2CCCO2)cc1)C(C)C (configuration not stated)	-2	1	-1	-2	2	nt	nt
CCN(Cc1ccccc1)C(=O)C1C2C=CC3(CN(Cc4ccccc4)C(=O)C13)O2 (configuration not stated)	-1	1	-1	3	nt	nt	nt
O=C(Nc1ccc(F)cc1F)c1ccc2c(=O)n3c(nc2c1)CCC3	3	11*	0	13*	0	7.9*	6.5*
CC1(C)CC(=O)C(C(N)=NC(=O)c2ccccc2)=C(O)C1	-2	0	-1	3	-2	nt	nt
O=C(Nc1ccccc1)c1ccc(NC(=O)C2CC2)cc1	0	6.5*	-1	5	0	7.7*	5.2*
Cc1ccc2nc(SCC(=O)c3ccccc3)nc(=O)n2c1	4	8.3*	0	12*	2	9.2*	5.3*
Cc1occc1C(=O)N/N=C/c1ccc[nH]1	3	5.2*	0	11*	2	3	1
Cn1cc(CCNC(=O)c2ccc3nc(Cc4ccccc4F)oc3c2)cn1	4	5.0*	-1	12*	2	7.1*	5.8*
O=C(c1ccc2nc(Cc3cccc(Cl)c3)oc2c1)N1CCC(O)CC1	0	0	-1	0	0	nt	nt
COc1cc(/C=C(\C#N)C(=O)Nc2ccccc2F)ccc1OCCN1CCOCC1	3	4.5*	-1	4	0	5.0*	2
O=C(NCCN1CCC(Cc2ccccc2)CC1)C1CCCN(S(=O)(=O)c2ccccc2)C1 (configuration not stated)	-4	-3	-2	-3	nt	nt	nt
CC(C)N=C1NN=C(c2ccc(F)cc2)CS1	5	5.9*	-1	13*	1	11*	6.0*
O=C(Nc1nc2ccc(Cl)cc2s1)C1CCCO1 (configuration not stated)	1	1	0	8	2	nt	nt
COc1cccc(-c2noc(CCC(=O)N3CCN(c4cc(C)ccc4C)CC3)n2)c1	0	0	-2	3	-1	nt	nt
COCCCNC(=O)C[C@H]1C[C@@]2(C(=O)OC)C(=C[C@H](C(C)(C)C)O[C@@H]2C)N(Cc2cccc3ccccc23)C1=O	-2	-1	-1	5	nt	nt	nt
COc1cccc(-c2nc3ccc(C(=O)N4CCCC(O)C4)cc3o2)c1 (configuration not stated)	2	5.3*	0	9	0	7.4*	7.4*
COC(=O)[C@H]1C[C@@]2(C)c3ccccc3N(S(=O)(=O)c3ccccc3)[C@H]2N1C(=O)CNC1CCCCC1	-1	0	-2	-2	nt	nt	nt
Cc1noc(C)c1CSc1nc2ccccc2[nH]1	-1	0	-1	-1	0	nt	nt
CCCCNc1ccc2c(c1)C1CC2CCN1C(=O)OCc1ccccc1 (configuration not stated)	4	7.0*	0	3	2	8.3*	2
O=C(NCCc1ccc(Cl)cc1)c1ccc2nccnc2c1	4	5.4*	0	8	2	8.2*	7.9*
COC(=O)[C@]12C[C@H](CC(=O)NCCC(C)C)C(=O)N(CCC3=CCCCC3)C1=C[C@H](C(C)(C)C)O[C@@H]2C	0	1	-1	5	nt	nt	nt
Cc1ccc(CN2CCCCC(NC(=O)c3cccc([N+](=O)[O-])c3)C2=O)cc1 (configuration not stated)	-2	-2	-1	-2	nt	nt	nt
Cc1ccc2nc(-c3ccc(Cl)cc3)c(CC3CCCCC3)n2c1	7.4*	6.2*	1	23*	nt	5.3*	4.9*
CC1(C)C2CCC1(C)C(SC(=N)N)C2 (configuration not stated)	3	-1	-2	-1	2	nt	nt
COc1cc(OC)cc(C(=O)Nc2ccc3nc4n(c(=O)c3c2)CCCCC4)c1	-2	6.0*	-1	1	0	3	2
SMILES	hcDAF-12 act	DAX1 inh-1	ssDAF-12 act	hgDAF12 agonist	DAX1 inh-2	DAX1 inh confirm	SF1 mutant ctr
COc1ccccc1OCCOC(=O)Nc1ccccc1	3	-1	-1	0	0	nt	nt
CC(/C=N/NC(=O)c1ccccc1C)=C\c1ccccc1	2	0	-1	3	nt	nt	nt
CCCCn1c(N)c(N(CCOC)C(=O)c2ccc(Br)o2)c(=O)[nH]c1=O	-1	0	0	3	-1	nt	nt
Cc1ccc(C)c(NC(=O)Cn2nnc(-c3ccncc3)n2)c1	4	1	-1	0	nt	nt	nt
CC(C)CC(=O)N1CCC(C(=O)NCC2COc3ccccc3O2)CC1 (configuration not stated)	-1	0	-2	-1	nt	nt	nt
O=C(N/N=C/c1ccc([N+](=O)[O-])o1)C(O)c1ccccc1 (configuration not stated)	-3	-1	-2	-5	-4	nt	nt
CC(=O)c1c(C)[nH]c(C(=O)OCc2nc3ccsc3c(=O)[nH]2)c1C	1	7.1*	0	12*	2	4.7*	3.2*
O=C(O)c1ccc(N/N=C/c2ccc(-c3ccc(Cl)cc3Cl)o2)cc1	1	5.1*	-1	0	-3	15*	5.6*
COc1ccc(NC(=S)NC(=O)c2ccccc2)cn1	2	4.6*	0	13*	1	4	4.3*
CCOc1ccccc1N1CC(C(=O)NCCC2=CCCCC2)CC1=O (configuration not stated)	4	5.2*	-1	9	2	4.1*	3.3*
O=C(NCCc1ccccn1)c1ccc2nc(Cc3ccccc3F)oc2c1	1	7.0*	0	8	2	6.9*	5.2*
COc1ccc(CN(C)C(=O)[C@H]2O[C@@H](n3ccc(=O)[nH]c3=O)[C@H](O)[C@@H]2O)cc1OC	0	4.7*	-1	-1	nt	0	0
C[C@@H]1[C@@H](O)C[C@@]2(C[C@H](O)c3cc(F)ccc3O2)O[C@H]1c1ccccc1Cl	-4	0	-1	1	nt	nt	nt

Bioassay records: PubChem BioAssay, The Scripps Research Institute Molecular Screening Center
